Each structure is given as a SMILES string. Where a name gives a salt, the structure may show the parent alone. A number with no mark means an inactive call.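 The calls were made as follows: for the amine columns active = adjusted P below 0.05 in both replicates with a change the same way and a mean fold change under 0.8 or over 1.25; inactive = the rest.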

The test system of this assay is Klebsiella aerogenes DSM 30053. The assay can be described thus: fold change of Cadaverine concentration vs plate DMSO controls (fold change (ratio)); higher = more amine produced, active = hit call of the paper (significant change in both replicates, either direction). The conditions noted are these: incubation time: 27 h, anaerobic, 37 °C. The essentials: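 Amines were quantified by LC–triple-quadrupole MS in dynamic MRM mode against external calibration curves, with drift correction within each batch. The samples were whole anaerobic mGAM cultures of four gut bacterial strains, grown for 27 h at 37 °C in 80 µL wells and extracted with cold acetonitrile/methanol with 0.1% formic acid, then centrifuged. Values are reported as fold change over DMSO controls on the same plate. The mean of 2 biological replicates is given.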
Regarding `CN[C@H](CC(C)C)C(=O)N[C@H]1C(=O)N[C@@H](CC(N)=O)C(=O)N[C@H]2C(=O)N[C@H]3C(=O)N[C@H](C(=O)N[C@H](C(=O)O)c4cc(O)cc(O)c4-c4cc3ccc4O)[C@H](O)c3ccc(c(Cl)c3)Oc3cc2cc(c3O[C@@H]2O[C@H](CO)[C@@H](O)[C@H](O)[C@H]2O[C@H]2C[C@](C)(N)[C@H](O)[C@H](C)O2)Oc2ccc(cc2Cl)[C@H]1O` [Vancomycin hydrochloride] (20 µM), the “fold change of Cadaverine concentration” value is 0.998.

Regarding `OC[C@H]1OC(O)[C@H](O)[C@H](O)[C@@H]1O` (stereo partly drawn) [D-allose] (50 µM), the “fold change of Cadaverine concentration” value was 0.993. The same measure for `COC1=CC(=O)C[C@@H](C)[C@]12Oc1c(Cl)c(OC)cc(OC)c1C2=O` [Griseofulvin] (20 µM): 0.999. To `CN1CCN(CCCN2c3ccccc3Sc3ccc(C(F)(F)F)cc32)CC1` [Trifluoperazine dihydrochloride] (20 µM) belongs 1.03; to `CCCN(CCC)S(=O)(=O)c1ccc(C(=O)O)cc1` [Probenecid] (20 µM), 1.02.

Take `C#C[C@]1(O)CC[C@H]2[C@@H]3CCC4=CC(=O)CC[C@@H]4[C@H]3CC[C@@]21C` [Norethindrone] (20 µM): the “fold change of Cadaverine concentration” value was 0.989. To `NC(=O)c1ncn([C@@H]2O[C@H](CO)[C@@H](O)[C@H]2O)n1` [Ribavirin] (20 µM) belongs 1.01; to `Cc1c(O)cccc1C(=O)N[C@@H](CSc1ccccc1)[C@H](O)CN1C[C@H]2CCCC[C@H]2C[C@H]1C(=O)NC(C)(C)C` [Nelfinavir mesylate] (20 µM), 1; to `CC1(C)S[C@@H]2[C@H](NC(=O)Cc3ccccc3)C(=O)N2[C@H]1C(=O)O` [Benzylpenicillin sodium] (20 µM), 1.03.

Take `COC(=O)Nc1nc2cc([S+]([O-])c3ccccc3)ccc2[nH]1` (stereo not given) [Oxfendazole] (20 µM): the “fold change of Cadaverine concentration” value is 1.04.

Consider `CCCc1nc(C)c2c(=O)nc(-c3cc(S(=O)(=O)N4CCN(CC)CC4)ccc3OCC)[nH]n12` [Vardenafil] (20 µM), for which the “fold change of Cadaverine concentration” value is 1.01. To `NS(=O)(=O)c1cc(C(=O)O)cc(N2CCCC2)c1Oc1ccccc1` [Piretanide] (20 µM) belongs 1.08. The same measure for `C[C@H]1C[C@@H]2[C@H]([C@@H](O)C[C@@]3(C)[C@H]2CC[C@]3(O)C(=O)CO)[C@@]2(C)C=CC(=O)C=C12` [Methylprednisolone, 6-alpha] (20 µM): 1.04; for `Oc1ccc2ccccc2c1N=Nc1ccccc1` [Sudan I (1-phenylazo-2-hydroxynaphthalene)] (20 µM): 1.08; for `CC(=O)OCC(=O)[C@@]1(O)CC[C@H]2[C@@H]3CCC4=CC(=O)CC[C@]4(C)[C@H]3[C@@H](O)C[C@@]21C` [Cortisol acetate] (20 µM): 1.01. Regarding `CCN(CC)CCNc1ccc(CO)c2sc3ccccc3c(=O)c12` [Hycanthone] (20 µM), the “fold change of Cadaverine concentration” value was 1.01. To `CC(=O)NC[C@H]1CN(c2ccc(N3CCOCC3)c(F)c2)C(=O)O1` [Linezolid] (20 µM) belongs 1; to `NNC(=O)c1ccncc1` [Isoniazid] (20 µM), 0.988.

In the case of `O=C(NCCO[N+](=O)[O-])c1cccnc1` [Nicorandil] (20 µM), the “fold change of Cadaverine concentration” value was 1.

As to `CC(=O)[C@H]1CC[C@H]2[C@@H]3CC=C4C[C@@H](O)CC[C@]4(C)[C@H]3CC[C@]12C` [Pregnenolone] (20 µM), the “fold change of Cadaverine concentration” value was 0.994. The same measure for `OC[C@@H](O)[C@@H](O)[C@H](O)[C@H](O)CO` [Mannitol] (50 µM): 0.992.

In the case of `CC[C@@]1(O)C(=O)OCc2c1cc1n(c2=O)Cc2cc3c(CN(C)C)c(O)ccc3nc2-1` [Topotecan] (20 µM), the “fold change of Cadaverine concentration” value was 1. Turning to `CCCCc1ncc(/C=C(\Cc2cccs2)C(=O)O)n1Cc1ccc(C(=O)O)cc1` [Eprosartan mesylate] (20 µM), the “fold change of Cadaverine concentration” value was 1.03. Take `CCN(CC)CC(=O)Nc1c(C)cccc1C` [Lidocaine hydrochloride] (20 µM): the “fold change of Cadaverine concentration” value was 0.988.

On to `CC(C)c1nc(CN(C)C(=O)N[C@H](C(=O)N[C@@H](Cc2ccccc2)C[C@H](O)[C@H](Cc2ccccc2)NC(=O)OCc2cncs2)C(C)C)cs1` [Ritonavir] (20 µM), for which the “fold change of Cadaverine concentration” value is 0.985.

Values taken from the supplement of paper PMC12494721.
